A selection: hits, their analogues and other compounds. The true share with any hit is near 0.93%.
TRPML1 agonist = agonists of human TRPML1 channel | Q9GZU1 | TRPML1-expressing cells, Ca2+ dye fluorescence, FDSS | activation, % (no concentration beside the values) | actives 0.12% (n = 410,000); in the data active = activation above about 50%; inconclusive = mostly about 30% to 49%; note: 0% is about no effect
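Calcium fluorescence on an FDSS kinetic reader gave the read-out. Tet-induced TRPML1-DL cells were plated overnight, dye-loaded (Ca8 with quencher, 45-90 min, room temperature, dark), then read 110 s after compound addition, and again 110 s after 4uM final 54-4 (EC80).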
TRHR enhancer = allosteric enhancers of human TRH receptor; P34981; enhancement, % at 2 µM; actives 0.66% (n = 360,000); TRHR cells, fluo-8 calcium fluorescence, EC20 TRH enhancement; in the data active = enhancement above about 30%; note: 0% is about no effect
Target sequence (P34981 whole entry, looked up): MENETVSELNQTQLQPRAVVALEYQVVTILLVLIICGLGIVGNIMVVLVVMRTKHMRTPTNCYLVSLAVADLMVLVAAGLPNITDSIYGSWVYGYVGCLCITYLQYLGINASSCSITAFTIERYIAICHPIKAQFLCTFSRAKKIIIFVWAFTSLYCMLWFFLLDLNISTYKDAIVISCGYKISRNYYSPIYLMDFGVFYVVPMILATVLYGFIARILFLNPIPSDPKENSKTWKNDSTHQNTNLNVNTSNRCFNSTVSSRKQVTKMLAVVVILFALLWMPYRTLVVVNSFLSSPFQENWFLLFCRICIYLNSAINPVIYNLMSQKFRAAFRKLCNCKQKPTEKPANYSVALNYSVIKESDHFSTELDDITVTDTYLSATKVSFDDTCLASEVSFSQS
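TRHR-expressing cells loaded with fluo-8 calcium dye were read kinetically (ex 480/em 530) during compound addition, then stimulated with an EC20 of TRH (10 nM final). Enhancement of the Gq-mediated intracellular calcium response was scored.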
PTHR1 agonist = activates the human parathyroid hormone receptor PTHR1. Q03431. HEK293 GP2 PTHR1 cells, GloSensor cAMP luminescence, 1 h. Potency, µM (highest dose often 115 µM), without a hit: top-dose activation, hits mostly activators. actives 0.075% (n = 410,000); note: potency is the fitted concentration of half-maximal effect; nearly all actives have a fitted effect of over 55% in size
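HEK-293-derived GP2 cells expressing PTHR1 and a GloSensor cAMP reporter, 3,000/well, plated overnight, given luciferin plus IBMX (each 0.5 mM as added) for 1 h at 37 °C, then compound for 1 h at 37 °C. Luminescence was read after 15 min at room temperature.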
GLP1R cytotox = cytotoxicity counter-screen for GLP-1 receptor inverse agonists | HEK293 cAMP-luciferase reporter cells, luminescence, 24 h | Potency, µM (doses to about 38.3 µM), for the others: at the highest dose activity change, negative = inhibition, actives largely listed as inhibitors | actives 0.13% (n = 410,000) | AID 624418;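 note: loss of luciferase light is scored as toxicity; potency is the fitted concentration of half-maximal effect; % is set by controls: 0 for no effect and ±100 for the full control effect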
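MLSMR compounds, 24 hr on cells at 37 deg C/5% CO2; luminescence after luciferase reagent (12 min RT). Inhibition counted as the undesired cytotoxic outcome.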
TRHR agonist = activates the human TRH receptor | actives 0.18% (n = 360,000) | activation, % at 2 µM | P34981 | TRHR cells, calcium flux fluo-8, FDSS agonist mode | AID 493084; in the data active = activation above about 30%; note: 0% is about no effect
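Agonist-mode FDSS calcium read (Ex 480/Em 530, 1 s cycles) in 1536-well TRHR cells with fluo-8 dye, after 10-cycle baseline and 23 nL compound addition; TRH at EC20 (10 nM final) added afterwards for the enhancer phase.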
TRPML1 inh = blocks the human TRPML1 channel. TRPML1-inducible cells, Ca2+ dye fluorescence, FDSS; active compounds read low; inhibition of EC80 agonist-evoked calcium signal. AID 624415. activity change, negative = inhibition, % (test concentration not listed). actives 0.02% (n = 390,000). Q9GZU1; in the data active = activity change below about -50%; inconclusive = between about -30% and that limit;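 note: stimulus is agonist 54-4 at its EC80 concentration; % is set by controls: 0 for no effect and ±100 for the full control effect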
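Tet-induced TRPML1-DL cells loaded with Ca8 no-wash calcium dye were read kinetically on FDSS. Compound addition was followed by EC80 agonist 54-4 (4 uM final); inhibition was read over 110 s.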
* marks the source's active call; other numbers are inactive results; i = inactive; ? = inconclusive; . = no result given; ! = not active in a repeat; [ ] = dose if it differs, or a comment. Unless noted, calls come from the whole dose curve; as a rule, active = well fitted curve in the direction sought with a large enough effect; inconclusive = small, poorly fitted or top-dose-only effect, or another doubt; inactive = no such curve, though single readings can be large; an effect the other way counts as inactive or inconclusive.

SMILES	TRPML1 agonist	TRHR enhancer	PTHR1 agonist	GLP1R cytotox	TRHR agonist	TRPML1 inh
CCn1c(CNC(=O)COc2ccc(C(C)C)cc2)nnc1SCC(=O)Nc1ccc(F)cc1	1	-5	-36%	-21%	-1	-4
CC(C)(C)c1ccc(CN(Cc2ccccc2)C(c2ccccn2)c2nnnn2C(C)(C)C)cc1 (centres undefined)	56*	-1	-15%	15%	0	3
COC(=O)c1ccc(CN(Cc2ccc(C(=O)OC)o2)C(C)(C)C)o1	-2	37*	i	12%	0	2
CCCCN1C(=O)c2[nH]nc(-c3ccccc3O)c2C1c1ccc(OCc2ccccc2)cc1 (centres undefined)	3	9	22µM*	-5%	1	68
COc1ccc(CN(C(=O)/C=C/c2ccco2)C2CCS(=O)(=O)C2)cc1 (centres undefined)	2	6	-7%	?	0	-11
Cn1c(SCC(=O)NCc2ccco2)nnc1-c1ccccc1	0	0	i	5%	0	29
C[n+]1cccc(Br)c1	-1	.	.	.	.	.
CCOC(=O)/C(C#N)=C/N=c1ccc(C)cn1C	0	2	-2%	-14%	0	-8
CN(C)S(=O)(=O)c1cccc(NC(=O)COC(=O)COc2ccc(Br)cc2)c1	.	-2	i	0%	0	.
Cc1ccc(S(=O)(=O)/N=C2\C=C(Nc3ccc(O)cc3)C(=O)c3ccccc32)cc1	7	.	-30%	2.8µM*	.	16
O=C1/C(=C\c2ccc(O)cc2)SC(=S)N1/N=C/c1ccc(O)cc1	23	10	i	-15%	52*	-3
CNC(=O)C(=O)Nc1ccc(C)cc1C	0	-2	-1%	0%	1	2
O=C(NC(=S)Nc1ccccn1)c1cc(-c2ccccc2)nc2ccccc12	1	8	-24%	2.8µM*	1	-3
O=C1c2cccc(NCCCNCCO)c2C(=O)c2cccc(NCCCNCCO)c21	0	.	-12%	7.9µM*	.	2
COc1nc2c(s1)C(=O)NCCC2	0	-3	i	2%	0	-28
CCCCn1c(=O)c(CCC(=O)OCC(=O)NC(=O)NCCC(C)C)nc2ccccc21	2	30*	-4%	8%	0	6
COc1ccc(-c2ccc3c(c2)S(=O)(=O)c2cccc(C(=O)NC4CC4)c2C3=O)cc1OC	-1	40*	i	1%	0	-1
CC(C)NS(=O)(=O)c1ccc(OCC(=O)Nc2cccc(F)c2)cc1	1	32*	-43%	0%	-1	5
O=C(O)c1cccc(S(=O)(=O)N2CCN(S(=O)(=O)c3ccc4c(c3)OCCO4)CC2)c1	.	6	.	.	2	.
O=C(COC(=O)c1cc(Cl)ccc1[N+](=O)[O-])NCc1ccc(Cl)cc1Cl	2	39*	-4%	2%	0	-17
Cc1sc2ccccc2[n+]1Cc1ccccc1	-1	.	.	.	.	.
CCOC(=O)/C(C#N)=C/C=C1\C=Cc2ccccc2N1CC	1	-3	-24%	-13%	5	13
CCOC(=O)c1ccc(NC(=S)Nc2cccc(C)n2)cc1	1	13	i	1.3µM*	0	16
CCOC(=O)CSc1cccc2cccnc12	0	-6	i	3.5µM*	0	1
CC(=O)Nc1sc(C)c(C)c1C(=O)OCC(=O)Nc1cc(S(C)(=O)=O)ccc1Cl	.	1	i	0%	0	.
O=C(CCCCCCCCN1C(=O)c2ccccc2C1=O)N1CCOCC1	0	0	-20%	40%	0	9
CCC(C)NC(=O)CN1C(=O)COc2ccc(S(=O)(=O)N3CCOCC3)cc21 (centres undefined)	-1	30*!	-94%	0%	1	-10

Bioassay records as filed in PubChem.
